Source: PubChem BioAssay (Tox21)
Results filed as inconclusive are left out. Activity calls are given as the source filed them. Unless noted, calls come from the whole dose curve; as a rule, active = well fitted curve in the direction sought with a large enough effect in the repeat runs; inconclusive = weak or mixed curves; inactive = no such curve, though single readings can be large; an effect the other way counts as inactive or inconclusive.

Assays:
[1] = qHTS assay to identify small molecule antagonists of the glucocorticoid receptor (GR) signaling pathway - cell viability counter screen (AID 720693); note: nearly all actives have a fitted effect of over 55% in size; note: potency is the fitted concentration of half-maximal effect
[2] = qHTS assay for identifying genotoxic compounds that show differential cytotoxicity against isogenic chicken DT40 cell lines with known DNA damage response pathways - wild type cell line (AID 743012); note: nearly all actives have a fitted effect of over 60% in size; note: potency is the fitted concentration of half-maximal effect
Method in brief: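 300 wt DT40 cells/well; cpd (DMSO) pintool-transferred after ~0.5 h at 37 C/5% CO2; 40 h incubation; CellTiter-Glo added, 30 min RT; luminescence read.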

[3] = qHTS assay for identifying genotoxic compounds that show differential cytotoxicity against isogenic chicken DT40 cell lines with known DNA damage response pathways - Rad54/Ku70 mutant cell line (AID 743015); note: nearly all actives have a fitted effect of over 60% in size; note: potency is the fitted concentration of half-maximal effect
[4] = qHTS assay to identify small molecule antagonists of the androgen receptor (AR) signaling pathway - cell viability counter screen (AID 743033; note: nearly all actives have a fitted effect of over 45% in size)
[5] = qHTS assay to identify small molecule antagonists of the androgen receptor (AR) signaling pathway using the MDA cell line - cell viability counter screen (AID 743041; note: nearly all actives have a fitted effect of over 45% in size; note: potency is the fitted concentration of half-maximal effect)
Method in brief: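 qHTS viability read-out; MDA-kb2 AR-luc; R1881-stimulated; 16 h exposure at 37C, 0% CO2; CellTiter-Fluor, 30 min; fluorescence intensity.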

[6] = qHTS assay for identifying genotoxic compounds that show differential cytotoxicity against isogenic chicken DT40 cell lines with known DNA damage response pathways - Rev3 mutant cell line (AID 743014); note: nearly all actives have a fitted effect of over 55% in size; note: potency is the fitted concentration of half-maximal effect
[7] = target: Androgen receptor (Homo sapiens) (UniProt P10275); assay: qHTS assay to identify small molecule antagonists of the androgen receptor (AR) signaling pathway (AID 743035; active = well fitted inhibition curve with a large enough effect in the signal ratio in the repeat runs, not every such curve was filed as active; the % refers to the signal ratio; note: potency is the fitted concentration of half-maximal effect)
Method in brief: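 In this cell-based reporter screen, compounds were tested in concentration series against R1881-activated HEK293 cells expressing beta-lactamase under UAS control; after 16 h at 37C, FRET substrate was added and fluorescence read 2 h later.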

[8] = target: Androgen receptor (Homo sapiens) (UniProt P10275); assay: qHTS assay to identify small molecule agonists of the androgen receptor (AR) signaling pathway (AID 743036; active = well fitted activation curve with a large enough effect in the signal ratio in the repeat runs, with a control signal flat, not every such curve was filed as active; the % refers to the signal ratio)
Method in brief: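 AR-UAS-bla HEK293 cells, plated 4 h before dosing, were treated with compound for 16 h at 37C. beta-Lactamase reporter read after 2 h with LiveBLAzer B/G FRET substrate at room temperature.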

[9] = target: Androgen receptor (Homo sapiens) (UniProt P10275); assay: qHTS assay to identify small molecule agonists of the androgen receptor (AR) signaling pathway using the MDA cell line (AID 743040; note: nearly all actives have a fitted effect of over 20% in size)
Method in brief: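 Agonist activity is measured as luciferase luminescence in human MDA-kb2 cells whose MMTV reporter responds to both AR and GR. Compounds in DMSO incubate 16 h at 37C, 0% CO2, and ONE-Glo is read after 30 min.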

[10] = target: Androgen receptor (Homo sapiens) (UniProt P10275); assay: qHTS assay to identify small molecule antagonists of the androgen receptor (AR) signaling pathway using the MDA cell line (AID 743042; note: nearly all actives have a fitted effect of over 55% in size; note: potency is the fitted concentration of half-maximal effect)
Method in brief: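 MDA-kb2 cells (human breast carcinoma, stably carrying an MMTV-luciferase reporter responsive to AR and GR) were plated at 3,000 cells/well and preincubated 5 hr at 37C, then given compound plus R1881 agonist for 16 h. ONE-Glo luminescence was read.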

Measured: Potency

Androgen receptor (Homo sapiens), sequence (P10275 whole entry, looked up): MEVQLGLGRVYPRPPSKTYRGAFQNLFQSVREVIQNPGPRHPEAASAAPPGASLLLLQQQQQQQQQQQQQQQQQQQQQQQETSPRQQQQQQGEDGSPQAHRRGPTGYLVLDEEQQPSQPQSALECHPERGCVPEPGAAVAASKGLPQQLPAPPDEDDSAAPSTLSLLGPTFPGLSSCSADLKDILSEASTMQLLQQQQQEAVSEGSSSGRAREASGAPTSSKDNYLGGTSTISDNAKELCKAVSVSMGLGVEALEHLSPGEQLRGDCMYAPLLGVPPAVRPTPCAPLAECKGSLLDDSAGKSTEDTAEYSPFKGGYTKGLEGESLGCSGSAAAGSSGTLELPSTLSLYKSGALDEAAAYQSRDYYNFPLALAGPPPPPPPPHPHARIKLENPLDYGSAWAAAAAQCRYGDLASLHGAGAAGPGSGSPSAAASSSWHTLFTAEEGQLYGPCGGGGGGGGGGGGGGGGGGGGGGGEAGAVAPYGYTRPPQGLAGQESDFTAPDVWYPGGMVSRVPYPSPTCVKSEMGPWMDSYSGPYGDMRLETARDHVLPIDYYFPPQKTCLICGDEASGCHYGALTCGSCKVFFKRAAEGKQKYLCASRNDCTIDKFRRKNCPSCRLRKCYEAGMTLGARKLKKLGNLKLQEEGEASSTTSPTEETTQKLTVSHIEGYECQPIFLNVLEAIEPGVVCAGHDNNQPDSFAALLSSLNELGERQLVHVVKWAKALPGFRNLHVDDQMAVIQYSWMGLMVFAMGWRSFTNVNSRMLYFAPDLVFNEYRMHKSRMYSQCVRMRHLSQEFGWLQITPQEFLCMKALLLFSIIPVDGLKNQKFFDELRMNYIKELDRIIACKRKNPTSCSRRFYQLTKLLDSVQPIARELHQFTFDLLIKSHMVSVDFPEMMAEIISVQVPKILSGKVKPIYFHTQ

Clc1ccc(Nc2nnc(Cc3ccncc3)c3ccccc23)cc1
inactive: [1] | [4] | [5]
active: [2] 29.8 µM | [3] 26.6 µM

CCOc1ccc(Cc2nccc3cc(OCC)c(OCC)cc23)cc1OCC
active: [2] 4.03 µM | [6] 5.07 µM | [3] 5.07 µM
not listed: [4] | [10]
inactive: all other assays above

CCn1cc(C(=O)O)c(=O)c2cc(F)c(N3CCNCC3)cc21
inactive: [1] | [2] | [6] | [3] | [4] | [5]

COc1cc(C(=O)NCCCCCC(=O)O)cc(OC)c1OC
inactive: [1] | [2] | [3] | [4] | [5]

CCOC(=O)[C@H](CCc1ccccc1)N[C@@H](C)C(=O)N(CC(=O)O)C1Cc2ccccc2C1
active: [2] 21.1 µM | [3] 23.7 µM
inactive: [1] | [5]

CC(=O)[C@H]1[C@H](C#N)C[C@H]2[C@@H]3CC=C4C[C@@H](O)CC[C@]4(C)[C@H]3CC[C@@]21C
active: [2] 37.1 µM | [6] 37.1 µM
inactive: [1] | [4] | [5]

CC1=C(CC=O)C(C)(C)CCC1
active: [2] 54.5 µM | [3] 24.3 µM
inactive: [1] | [4]

CC(=O)OCCN(CCOC(C)=O)c1ccc(N=Nc2ccc([N+](=O)[O-])cc2C#N)cc1
active: [2] 61.1 µM | [6] 30.6 µM | [3] 30.6 µM
inactive: [1] | [4] | [5]

CCCCCCCC/C=C\CCCCCCCCCCCC(=O)O
not listed: [7] | [8] | [9]
inactive: all other assays above

COc1ccccc1N1CCN(CC(O)COc2cccc3ccccc23)CC1 (stereo unspecified)
active: [2] 23.7 µM | [6] 29.8 µM | [3] 29.8 µM
inactive: [1] | [5]

C[C@@H](CN(C)C)CN1c2ccccc2Sc2ccccc21
inactive: [1] | [5]
active: [2] 11.4 µM | [6] 11.4 µM | [3] 11.4 µM

COc1cc(N)c(Cl)cc1C(=O)NC1CCN(CCCOc2ccc(F)cc2)CC1OC (stereo unspecified)
inactive: [1] | [4] | [5]
active: [2] 11.4 µM | [3] 12.7 µM

CN(C)CCC=C1c2ccccc2C=Cc2ccccc21
inactive: [1] | [5]
active: [2] 8.41 µM | [6] 8.41 µM | [3] 10.6 µM

CC[N+](CC)(CCNC(=O)C(=O)NCC[N+](CC)(CC)Cc1ccccc1Cl)Cc1ccccc1Cl
inactive: [1] | [2] | [6] | [3] | [5]

O=C1Cc2ccccc2N1c1c(Cl)cccc1Cl
active: [2] 24.3 µM | [6] 34.4 µM | [3] 27.3 µM | [7] 54.9 µM | [10] 61.1 µM
inactive: [1] | [9] | [5]

O=C1C(=O)c2ccccc2C(O)=C1C1CCC(c2ccc(Cl)cc2)CC1 (stereo unspecified)
inactive: [1] | [6] | [4] | [5]
active: [2] 5.07 µM

c1ccc(C[n+]2cccc3ccccc32)cc1
active: [2] 54.5 µM | [6] 27.3 µM | [3] 27.3 µM | [5] 61.1 µM
inactive: [1]

CC(=O)Nc1cc(S(=O)(=O)O)cc2cc(S(=O)(=O)O)c(N=Nc3ccccc3)c(O)c12
inactive: [1] | [2] | [3] | [4] | [5]

CC/C=C1/OC(=O)c2ccccc21
not listed: [6]
inactive: all other assays above

CCOC(=O)OC(C)OC(=O)[C@@H]1N2C(=O)[C@@H](NC(=O)[C@H](N)c3ccccc3)[C@H]2SC1(C)C (stereo partly specified)
inactive: [1] | [2] | [6] | [3] | [5]

O=C1c2ccccc2C(=O)c2c(O)c(O)cc(O)c21
active: [3] 48.6 µM
inactive: [1] | [2] | [4] | [9] | [10]

CC(O)c1ccccc1 (stereo unspecified)
inactive: [1] | [2] | [3] | [4]

O=c1[nH]ncc2ccccc12
inactive: [1] | [2] | [6] | [3] | [5]

CC1=C(Br)C(=O)C(Br)=C/C1=C(/c1ccccc1S(=O)(=O)O)c1cc(Br)c(O)c(Br)c1C
inactive: [1]
active: [2] 20.8 µM | [6] 20.8 µM | [3] 20.8 µM | [5] 41.5 µM

CC(C)C[C@H](NC(=O)[C@H](CCc1ccccc1)NC(=O)CN1CCOCC1)C(=O)N[C@@H](Cc1ccccc1)C(=O)N[C@@H](CC(C)C)C(=O)[C@@]1(C)CO1
inactive: [5]
active: [1] 5.35 µM | [2] 0.0119 µM | [6] 0.0168 µM | [3] 0.0119 µM

CN1CCCC(CC2c3ccccc3Sc3ccccc32)C1 (stereo unspecified)
active: [2] 5.07 µM | [6] 7.17 µM | [3] 8.04 µM
inactive: [1] | [5]

C[C@@H](O[C@H]1OCCN(Cc2n[nH]c(=O)[nH]2)[C@H]1c1ccc(F)cc1)c1cc(C(F)(F)F)cc(C(F)(F)F)c1
active: [1] 21.3 µM | [2] 23.7 µM | [3] 23.7 µM
inactive: [8] | [9]

CCCCCCCCCCC(=O)O
inactive: [1] | [2] | [6] | [3] | [4] | [5]

CC1(C)O[C@@H]2C[C@H]3[C@@H]4C[C@H](F)C5=CC(=O)C=C[C@]5(C)[C@H]4[C@@H](O)C[C@]3(C)[C@]2(C(=O)CO)O1
inactive: [1] | [2] | [6] | [3] | [5]

Cc1ccc(C(C)(C)O)cc1
inactive: [1] | [6] | [3] | [4] | [5]

CCOC(=O)C1=C(C)NC(C)=C(C(=O)OC)C1c1cccc(Cl)c1Cl (stereo unspecified)
active: [2] 23.7 µM
inactive: [1] | [4] | [5]

CC(CN(C)C)C(C)(O)Cc1ccc(Cl)cc1 (stereo unspecified)
not listed: [3] | [6]
inactive: all other assays above

OC[C@H]1O[C@@H](n2cnc3c(=S)nc[nH]c32)[C@H](O)[C@@H]1O
active: [2] 13.3 µM
inactive: [1] | [5]

c1ccc2sc(SN(C3CCCCC3)C3CCCCC3)nc2c1
inactive: [1] | [2] | [4]

CC(=O)Nc1ccc(C)cc1C
inactive: [1] | [6] | [3] | [4] | [5]

CN1C(C(=O)Nc2ccccn2)=C(O)c2sccc2S1(=O)=O
inactive: [1] | [2] | [3] | [5]

CC(C)Nc1cccnc1N1CCN(C(=O)c2cc3cc(NS(C)(=O)=O)ccc3[nH]2)CC1
inactive: [1] | [6] | [4] | [5]

CCCCC(CC)COP(=O)(O)O (stereo unspecified)
inactive: [1] | [6] | [3] | [4] | [5]

CCCCCCNC(=O)n1cc(F)c(=O)[nH]c1=O
inactive: [1] | [5]
active: [2] 8.41 µM | [3] 11.9 µM

CN1C(=O)c2ccccc2C1=O
active: [6] 68.6 µM | [3] 61.1 µM
inactive: [1] | [5]

O=C(/C=C/c1ccc(O)c(O)c1)O[C@@H]1C[C@@](OC(=O)/C=C/c2ccc(O)c(O)c2)(C(=O)O)C[C@@H](O)[C@@H]1O
inactive: [1] | [6] | [3] | [4] | [5]

Cc1ccccc1N=C(N)Nc1ccccc1C
active: [6] 30.1 µM
inactive: [1] | [4] | [5]

O=C(O)CCCCCCCCCCCBr
inactive: [1] | [6] | [3] | [4] | [5]

O=Cc1c2ccccc2c(Cl)c2ccccc12
inactive: [1] | [6] | [3] | [4]

O=C(CCCN1CC=C(n2c(=O)[nH]c3ccccc32)CC1)c1ccc(F)cc1
active: [2] 29.8 µM
inactive: [1] | [4] | [5]

O=C1c2ccccc2C(=O)C1c1nc2ccccc2c(Br)c1O
inactive: [1] | [6] | [3] | [4] | [5]

CCC1(CO)COCOC1
inactive: [1] | [4]

Brc1cc(Br)c(Oc2cc(Br)c(Br)cc2Br)cc1Br
inactive: [1] | [2] | [5]

Cc1cccc(O)c1N
inactive: [1] | [4]

N#[N+]c1ccc2c(S(=O)(=O)[O-])cccc2c1O
inactive: [1] | [6] | [3] | [4] | [5]

C=C/C(C)=C/C/C=C(\C)CCC=C(C)C
inactive: [1] | [4] | [5]
active: [6] 61.1 µM | [3] 48.6 µM
